About 2,000 (36%) of roughly 5,500 compounds were called active. Roughly 18% stayed inconclusive and do not appear here. No stated cut-off is given here; in the data, active means normalized growth mostly below about 0.91 (no sharp cut-off); inconclusive means no clear call, values can overlap the other calls; inactive means mostly above about 0.92. The list shows a part of the results.
Assay: chemical genetic growth profiling, strain panel (AID 1159580);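 further: tested at 20 µM; growth read once vehicle control cultures reached saturation at 30 °C; 1 = growth at the plate median or of vehicle wells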
Details: growth OD

Measured: normalized growth

Cc1ccc2c(c1)C1(C)CCCC(C)(C(=O)O)C1CC2 (stereo unspecified)
inactive: S. cerevisiae deletion strains, locus YAL013W, strain DEP1, stronger effect = lower value 0.982 | S. cerevisiae deletion strains, locus YBR021W, strain FUR4, stronger effect = lower value 1.04 | S. cerevisiae deletion strains, locus YBR229C, strain ROT2, stronger effect = lower value 0.972 | S. cerevisiae deletion strains, locus YCL029C, strain bik1, stronger effect = lower value 0.998 | S. cerevisiae deletion strains, locus YDL035C, strain GPR1, stronger effect = lower value 0.99 | S. cerevisiae deletion strains, locus YDL074C, strain BRE1, stronger effect = lower value 0.951 | S. cerevisiae deletion strains, locus YDL101C, strain DUN1, stronger effect = lower value 0.975 | S. cerevisiae deletion strains, locus YDL134C, strain PPH21, stronger effect = lower value 0.992 | S. cerevisiae deletion strains, locus YDL185W, strain tfp1, stronger effect = lower value 0.95 | S. cerevisiae deletion strains, locus YDL192W, strain arf1, stronger effect = lower value 1 | S. cerevisiae deletion strains, locus YDR101C, strain arx1, stronger effect = lower value 1.01 | S. cerevisiae deletion strains, locus YDR150W, strain NUM1, stronger effect = lower value 0.992 | S. cerevisiae deletion strains, locus YDR162C, strain NBP2, stronger effect = lower value 0.907 | S. cerevisiae deletion strains, locus YDR318W, strain mcm21, stronger effect = lower value 1.02 | S. cerevisiae deletion strains, locus YDR388W, stronger effect = lower value 1.01 | S. cerevisiae deletion strains, locus YDR502C, strain sam2, stronger effect = lower value 0.984 | S. cerevisiae deletion strains, locus YEL061C, strain CIN8, stronger effect = lower value 0.993 | S. cerevisiae deletion strains, locus YER110C, stronger effect = lower value 0.991 | S. cerevisiae deletion strains, locus YER155C, strain BEM2, stronger effect = lower value 1.01 | S. cerevisiae deletion strains, locus YER167W, strain BCK2, stronger effect = lower value 1.01 | S. cerevisiae deletion strains, locus YGL078C, strain dbp3, stronger effect = lower value 0.96 | S. cerevisiae deletion strains, locus YGL086W, strain mad1, stronger effect = lower value 1.03 | S. cerevisiae deletion strains, locus YGL248W, strain PDE1, stronger effect = lower value 0.994 | S. cerevisiae deletion strains, locus YGR078C, strain PAC10, stronger effect = lower value 0.979 | S. cerevisiae deletion strains, locus YGR135W, strain pre9, stronger effect = lower value 0.96 | S. cerevisiae deletion strains, locus YGR229C, strain SMI1, stronger effect = lower value 0.979 | S. cerevisiae deletion strains, locus YGR252W, strain gcn5, stronger effect = lower value 1.06 | S. cerevisiae deletion strains, locus YHR030C, strain SLT2, stronger effect = lower value 1.02 | S. cerevisiae deletion strains, locus YHR079C, strain IRE1 (second series), stronger effect = lower value 1.01 | S. cerevisiae deletion strains, locus YHR094C, strain hxt1, stronger effect = lower value 0.996 | S. cerevisiae deletion strains, locus YHR129C, strain ARP1, stronger effect = lower value 1.01 | S. cerevisiae deletion strains, locus YHR200W, strain rpn10, stronger effect = lower value 1.01 | S. cerevisiae deletion strains, locus YIL066C, strain RNR3, stronger effect = lower value 0.994 | S. cerevisiae deletion strains, locus YIL073C, strain SPO22, stronger effect = lower value 1.03 | S. cerevisiae deletion strains, locus YIL125W, strain kgd1, stronger effect = lower value 0.986 | S. cerevisiae deletion strains, locus YIR030C, strain dcg1, stronger effect = lower value 0.998 | S. cerevisiae deletion strains, locus YJL095W, strain BCK1, stronger effect = lower value 1 | S. cerevisiae deletion strains, locus YJL134W, strain LCB3, stronger effect = lower value 1.01 | S. cerevisiae deletion strains, locus YJL168C, strain set2, stronger effect = lower value 1 | S. cerevisiae deletion strains, locus YJL187C, strain SWE1 (second series), stronger effect = lower value 0.968 | S. cerevisiae deletion strains, locus YJR043C, strain POL32, stronger effect = lower value 1.05 | S. cerevisiae deletion strains, locus YJR075W, strain HOC1, stronger effect = lower value 1.01 | S. cerevisiae deletion strains, locus YKL009W, strain mrt4, stronger effect = lower value 0.999 | S. cerevisiae deletion strains, locus YKL068W, stronger effect = lower value 0.982 | S. cerevisiae deletion strains, locus YKL085W, strain MDH1 (second series), stronger effect = lower value 0.997 | S. cerevisiae deletion strains, locus YKL085W, strain MDH1, stronger effect = lower value 0.997 | S. cerevisiae deletion strains, locus YKL190W, strain CNB1, stronger effect = lower value 0.989 | S. cerevisiae deletion strains, locus YKR001C, strain vps1, stronger effect = lower value 1.01 | S. cerevisiae deletion strains, locus YLR039C, strain RIC1, stronger effect = lower value 0.862 | S. cerevisiae deletion strains, locus YLR058C, strain SHM2, stronger effect = lower value 0.989 | S. cerevisiae deletion strains, locus YLR102C, strain apc9, stronger effect = lower value 0.989 | S. cerevisiae deletion strains, locus YLR262C, strain YPT6, stronger effect = lower value 0.806 | S. cerevisiae deletion strains, locus YLR268W, strain sec22, stronger effect = lower value 0.965 | S. cerevisiae deletion strains, locus YLR330W, strain CHS5, stronger effect = lower value 1 | S. cerevisiae deletion strains, locus YLR342W, strain FKS1 (second series), stronger effect = lower value 1.06 | S. cerevisiae deletion strains, locus YLR371W, strain rom2, stronger effect = lower value 1.02 | S. cerevisiae deletion strains, locus YLR418C, strain cdc73, stronger effect = lower value 0.967 | S. cerevisiae deletion strains, locus YML016C, strain PPZ1, stronger effect = lower value 0.998 | S. cerevisiae deletion strains, locus YML032C, strain rad52, stronger effect = lower value 1.03 | S. cerevisiae deletion strains, locus YML124C, strain tub3, stronger effect = lower value 1 | S. cerevisiae deletion strains, locus YMR078C, strain ctf18, stronger effect = lower value 0.994 | S. cerevisiae deletion strains, locus YMR223W, strain ubp8, stronger effect = lower value 1.03 | S. cerevisiae deletion strains, locus YMR263W, strain SAP30, stronger effect = lower value 0.973 | S. cerevisiae deletion strains, locus YMR307W, strain GAS1, stronger effect = lower value 0.976 | S. cerevisiae deletion strains, locus YNL067W, strain RPL9B, stronger effect = lower value 0.974 | S. cerevisiae deletion strains, locus YNL128W, strain TEP1, stronger effect = lower value 0.949 | S. cerevisiae deletion strains, locus YNL153C, strain GIM3, stronger effect = lower value 0.957 | S. cerevisiae deletion strains, locus YNL233W, strain BNI4, stronger effect = lower value 0.993 | S. cerevisiae deletion strains, locus YNL250W, strain rad50, stronger effect = lower value 0.972 | S. cerevisiae deletion strains, locus YNL271C, strain bni1, stronger effect = lower value 0.994 | S. cerevisiae deletion strains, locus YNL298W, strain CLA4, stronger effect = lower value 0.968 | S. cerevisiae deletion strains, locus YNL307C, strain MCK1, stronger effect = lower value 1.01 | S. cerevisiae deletion strains, locus YNL322C, strain KRE1, stronger effect = lower value 0.997 | S. cerevisiae deletion strains, locus YNR052C, strain pop2, stronger effect = lower value 1.02 | S. cerevisiae deletion strains, locus YOL006C, strain TOP1, stronger effect = lower value 0.956 | S. cerevisiae deletion strains, locus YOL012C, strain htz1 1.15 | S. cerevisiae deletion strains, locus YOL147C, strain pex11, stronger effect = lower value 1 | S. cerevisiae deletion strains, locus YOR061W, strain CKA2, stronger effect = lower value 0.973 | S. cerevisiae deletion strains, locus YOR069W, strain VPS5, stronger effect = lower value 1 | S. cerevisiae deletion strains, locus YOR136W, strain idh2, stronger effect = lower value 1.01 | S. cerevisiae deletion strains, locus YOR144C, strain elg1, stronger effect = lower value 1 | S. cerevisiae deletion strains, locus YOR184W, strain ser1, stronger effect = lower value 1.05 | S. cerevisiae deletion strains, locus YOR316C, strain cot1, stronger effect = lower value 0.999 | S. cerevisiae deletion strains, locus YPL055C, strain LGE1, stronger effect = lower value 0.946 | S. cerevisiae deletion strains, locus YPL241C, strain CIN2, stronger effect = lower value 0.997 | S. cerevisiae deletion strains, locus YPR119W, strain clb2, stronger effect = lower value 1 | S. cerevisiae deletion strains, locus YPR141C, strain kar3, stronger effect = lower value 0.939 | S. cerevisiae deletion strains, locus YPR163C, strain tif3, stronger effect = lower value 1 | S. cerevisiae deletion strains, locus YPR167C, strain met16, stronger effect = lower value 0.995 | S. cerevisiae deletion strains, strain wtn01, stronger effect = lower value 0.999 | S. cerevisiae strains, strain wild type, stronger effect = lower value 0.993

From PubChem BioAssay AID1159580 (chemical genetic matrix, 2015)
